# Compound activity from PubChem BioAssay.
# HT1080NT lethal: kills 2HG-producing HT-1080-NT fibrosarcoma cells; HT-1080-NT fibrosarcoma viability, CellTiter-Glo ATP luminescence, 48 h; Potency, µM (series often up to 46.1 µM), without a hit: at the top dose activity, negative = less viability, usual class: cytotoxic; 1.6% of 360,000 active; AID 686970;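 further: NT is the 2HG producing partner of a matched IDH1 knockdown line; 0% = DMSO-treated cells and -100% = media-only wells without cells; nearly all actives have a fitted effect of over 55% in size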
#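 Compounds were tested in concentration-response format on HT-1080-NT cells for 48 hours at 37 degrees C. Cell viability came from CellTiter-Glo luminescence; curves were classified by r2, response magnitude and activity.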
# TDP1 cell CPT: DT40-hTDP1 cell growth loss with CPT | chicken DT40 Tdp1-/-;hTDP1 cells + 20 nM CPT, ATP luminescence, 48 h | Potency, µM (doses to about 46.2 µM), for inactives: at the top dose activity change, negative = growth inhibition, hits mostly inhibitors | 12% of 420,000 active | AID 686979; further: nearly all actives have a fitted effect of over 55% in size
#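 Chicken DT40 Tdp1-/- cells complemented with human TDP1, 400 cells/well, exposed to compounds plus 20 nM camptothecin for at least 48 h at 37 C; viability read as ATP content by CellTiter-Glo luminescence.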
# HT1080 IDH1KD tx: toxicity to HT-1080 IDH1 knockdown cells (counter line). 2% of 360,000 active. Potency, µM (series often up to 46.1 µM), without a hit: at the top dose activity, negative = toxicity, hits mostly cytotoxic. HT-1080 IDH1 knockdown viability, ATP luminescence, 48 h;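 further: 0% = DMSO wells and -100% = cell-free medium wells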
#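 Luminescent ATP read-out (CellTiter-Glo, 10 min at room temperature) after 48 h compound exposure at 37 °C gave viability of IDH1-knockdown HT-1080 cells. Activity was normalised to DMSO and cell-free wells, then fitted as concentration-response curves.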
# KB-3-1 tox: kills parental KB-3-1 adenocarcinoma cells; KB-3-1 viability, CellTiter-Glo ATP luminescence, 72 h; Potency, µM (highest dose often 46.1 µM), hits mostly cytotoxic; 1.4% of 400,000 active; AID 1347075; further: nearly all actives have a fitted effect of over 60% in size
#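 Parental KB-3-1 adenocarcinoma cells in phenol-red-free DMEM with 10% FBS were pin-treated with compounds at several concentrations, incubated 72 h at 37 °C, and viability read by CellTiter-Glo luminescence; concentration-effect curves were fitted after normalization.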
# DT40 TDP1 no CPT: qHTS for Inhibitors of human tyrosyl-DNA phosphodiesterase 1 (TDP1): qHTS in cells in absence of CPT. DT40 Tdp1-/- hTDP1 cells, no CPT, ATP luminescence, 48 h. Potency, µM (series often up to 46.2 µM), for the others: at the highest dose activity change, negative = growth inhibition, actives largely listed as inhibitors. 15% of 420,000 active; further: nearly all actives have a fitted effect of over 55% in size
#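 Luminescent ATP content (CellTiter-Glo) served as the growth readout. Knockout chicken DT40 cells expressing human TDP1 were exposed to compounds without camptothecin for a minimum 48 hr at 37 °C.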
# KB-V1 cytotox: KB-V1 MDR subline cytotoxicity; KB-V1 MDR cells viability, CellTiter-Glo, 72 h; Potency, µM (top dose mostly 46.1 µM), actives largely listed as cytotoxic; 3.4% of 400,000 active; AID 1347076; further: nearly all actives have a fitted effect of over 60% in size
#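 Cells of the MDR subline KB-V1 are plated, dosed with compound at multiple concentrations, and incubated 72 h at 37 degrees C; CellTiter-Glo is then added and luminescence read after 10 min.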
# * hit, by the source's call; i = inactive; ? = inconclusive; . = no result shown; ! = not confirmed by another sample; [ ] = remark or other dose. Shown are actives, neighbours in structure and some others; about 19% of the full set was active somewhere. The call rests on the fitted dose curve; in most records, active means well fitted curve in the direction sought with a large enough effect; inconclusive means small, poorly fitted or top-dose-only effect, or another doubt; inactive means no such curve, though single readings can be large; an effect the other way counts as inactive or inconclusive. Unless noted, on the % scale 0 is the no-effect control and ±100 the full control effect; potency means the concentration at half of the fitted maximal effect.
SMILES,HT1080NT lethal,TDP1 cell CPT,HT1080 IDH1KD tx,KB-3-1 tox,DT40 TDP1 no CPT,KB-V1 cytotox
CCS(=O)c1ccccc1C(=O)OCC(=O)Nc1cccc(S(=O)(=O)N2CCCCC2)c1 (stereo not drawn),-9%[9.24 µM],12µM*,-5%,?,5.8µM*,i
N#Cc1c(N2CCSCC2)nsc1-c1ccccc1Cl,-25%,?,?,3.7µM*,-13%,4.6µM*
COc1ccc(N(C(=O)c2ccccc2C)S(=O)(=O)c2ccc3c(c2)n(C)c(=O)n3C)cc1,.,-22%,.,i,?,i
O=C(NCc1nnc(SCc2ccc(C(F)(F)F)cc2)n1-c1ccccc1)C12CC3CC(CC(C3)C1)C2,-3%,?,-13%,?,13µM*,16µM*
NC(=O)C1CCN(C(=O)COc2ccc3ccc(=O)oc3c2)CC1,1%,-4%,9%,i,-3%,i
Nc1ccn([C@@H]2O[C@H](CNCc3ccc(C#CCCO)cc3)[C@@H](O)[C@H]2O)c(=O)n1,0%,-4%,-18%,i,?,i
Cc1c(Cl)c([N+](=O)[O-])nn1CCCC(=O)Nc1cccc(Cl)c1,14%,?,8%,?,?,18µM*
CC(=O)c1cccc(-n2c(=O)c3c4c(sc3n(Cc3cccc(C)c3)c2=O)CN(C(C)=O)CC4)c1,.,16µM*,.,i,15µM*,i
COc1cc(NC(=O)[C@H]2CCCN2S(=O)(=O)c2cccc3cccnc23)cc(OC)c1OC,7%,15µM*,3%,i,?,?
CC(C)c1nc(C(=O)N2CCCC(N3CCN(c4cccc(Cl)c4)CC3)C2)cs1 (stereo not drawn),8%,?,1%,i,?,?
CC(=O)NCc1ccc(-c2csc(-c3cccs3)n2)cc1,?,-29%,?,i,?,?
Cc1ccc(-c2nn(-c3ccc(F)cc3F)c3c2cnc2ccc(F)cc23)cc1,.,-12%,.,i,-30%,i
CC(=O)Nc1ccc(N=Cc2ccc(OCc3ccccc3)cc2)cc1,2%,-5%,13%,i,-21%,i
O=C(c1cc2ccccc2oc1=O)N1CCCN(C(=O)c2cc3ccccc3oc2=O)CC1,6%,0%,16%,i,8%,i
O=C(NC(c1ccc(Cl)cc1)c1cnccn1)C1CCN(Cc2ccc(Oc3ccccc3)cc2)CC1 (stereo not drawn),?,15µM*,16µM*,?,16µM*,?
O=C(COc1ccccc1C(=O)Nc1ccccc1)Nc1cccc([N+](=O)[O-])c1,.,13µM*,.,?,?,i
COc1ccccc1NC(=O)CN(c1ccc(C23CC4CC(CC(C4)C2)C3)cc1)S(C)(=O)=O,?,13µM*,?,i,15µM*,i
O=[N+]([O-])c1ccc(CSc2nnc(-c3cccnc3)o2)cc1,-13%,-8%,-8%,?,?,i
Cc1cccnc1Sc1c([N+](=O)[O-])ncn1C,0%,-10%,?,i,2%,i
CCc1ccc(NC(=O)Cn2c(=O)n(Cc3ccco3)c(=O)c3cccnc32)cc1,.,-16%,.,i,-21%,i
COc1ccc(CCNC(=O)c2cc(-c3ccncc3)nc3c(Cl)cccc23)cc1OC,-8%,21µM*,1%,i,21µM*,23µM*
O=C1c2[nH]nc(-c3ccccc3O)c2C(c2ccc(Cl)cc2)N1Cc1ccco1 (stereo not drawn),.,16µM*,.,?,?,i
S=C(NCC1CCCO1)N1CCN(c2nc(-c3ccc(Cl)cc3)cs2)CC1 (stereo not drawn),?,16µM*,?,?,15µM*,?
CCn1c(/N=C/c2c[nH]c3ccccc23)nc2ccccc21,24%,?,?,i,?,i
Fc1cccc(CSc2ncnc3c2ncn3C2CCCCO2)c1 (stereo not drawn),-23%,?,-6%,i,?,i
Cc1ccc2[nH]c(=O)c3cc(C(=O)N(C)c4ccccc4C)sc3c2c1,0%,?,7%,?,10µM*,?
CC1CCCN(C(=O)CCNS(=O)(=O)c2ccc(Br)cc2)C1 (stereo not drawn),1%,-24%,0%,i,-22%,?
CCOC(=O)c1c(CSC(=N)N)n(-c2ccc(Br)cc2)c2cc(Br)c(OC(C)=O)cc12,13%,?,-7%,i,23µM*,i
